This is an account of results in PubChem BioAssay (NCATS).

The nature of assay [1]: qHTS Assay for Identifying Gametocytocidal Compounds (AID 743244; active = well fitted curve in the direction sought with a large enough effect; an effect the other way counts as inactive or inconclusive;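 also: % is scaled to controls: 0 for no effect and ±100 for the full control effect; actives lower the fluorescent signal which means gametocytes are killed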). Conditions: P. falciparum 3D7 stage III-V gametocytes, alamarBlue, 72 h; max response: stronger effect = lower value. The method in brief: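 Compounds are pinned into medium, gametocytes (stage III–V, 3D7, 20,000 cells/well) added, and plates held 72 h at 37 °C in 5% CO2. AlamarBlue follows for 24 h before fluorescence reading.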
In general terms: Quantitative high-throughput screening tests each substance at several concentrations.

A short description of assay [2]: qHTS profiling for inhibitors of Plasmodium falciparum (3D7) proliferation (AID 743322).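 Also: infected erythrocytes exposed to compound for 72 h before lysis; 100% = DMSO vehicle wells and 0% = 0.29 µM artemisinin.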 Conditions: P. falciparum 3D7 proliferation; at 28.7 µM (top of the series) unless noted. An outline of the steps: (§1)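 Erythrocytes infected with P. falciparum (0.3% parasitemia, 2.5% hematocrit) incubated with compounds 72 h at 37 C, 5% CO2. Lysis with saponin/Triton buffer containing SYBR Green I, overnight at room temperature in the dark; DNA fluorescence (485/535 nm) normalised to 0.29 uM artemisinin and DMSO.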

Assay [3] can be described thus: qHTS profiling for inhibitors of Plasmodium falciparum (DD2) proliferation (AID 743323). Conditions: lower = more inhibition; at 28.7 µM (top of the series) unless noted. The method in brief:
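Parasite proliferation measured via DNA-dye fluorescence, as uninfected erythrocytes lack DNA. Cultures at 0.3% parasitemia and 2.5% hematocrit incubated 72 h with compound; signal scaled between vehicle and 0.29 uM artemisinin wells.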

The nature of assay [4]: qHTS profiling for inhibitors of Plasmodium falciparum (HB3) proliferation (AID 743324; active = well fitted curve in the direction sought with a large enough effect; an effect the other way counts as inactive or inconclusive;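 also: 100% = DMSO vehicle wells and 0% = artemisinin-treated control wells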). Conditions: Plasmodium falciparum HB3 blood-stage proliferation; at 28.7 µM (top of the series) unless noted. The method in brief:
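P. falciparum HB3 grown in erythrocytes (0.3% parasitemia, 2.5% hematocrit final) with compound for 72 h at 37 C, 5% CO2. Parasite DNA detected by SYBR Green after saponin/triton lysis overnight; normalized to 0.29 uM artemisinin and DMSO.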

Assay [5] is described as follows: qHTS profiling of the MIPE4 collection as inhibitors of Plasmodium falciparum (3D7) proliferation (AID 743344).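 Also: scaled between DMSO vehicle wells and 0.29 µM artemisinin as full inhibition.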 Conditions: P. falciparum 3D7 in erythrocytes, SYBR Green DNA fluorescence, 72 h; at 28.5 µM (top of the series) unless noted. The method in brief:
as §1

Assay [6] can be described thus: qHTS profiling of the MIPE4 collection as inhibitors of Plasmodium falciparum (DD2) proliferation (AID 743345). The following applies: P. falciparum Dd2 in erythrocytes, SYBR Green DNA, 72 h; at 28.5 µM (top of the series) unless noted. An outline of the steps:
as §1

Assay [7] can be described thus: qHTS profiling of the MIPE4 collection as inhibitors of Plasmodium falciparum (DD2) proliferation (Rep 2) (AID 743346). Conditions: P. falciparum Dd2 in erythrocytes, SYBR Green DNA, 72 h; at 28.5 µM (top of the series) unless noted. The method in brief:
as §1

A short description of assay [8]: qHTS profiling of the MIPE4 collection as inhibitors of Plasmodium falciparum (HB3) proliferation (AID 743347).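 Also: plate controls were DMSO vehicle wells for no effect and artemisinin wells for full effect.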 The following applies: P. falciparum HB3 in erythrocytes, SYBR Green DNA, 72 h; at 28.5 µM (top of the series) unless noted. An outline of the steps: as §1

Molecules are shown by their SMILES. Records with an inconclusive call do not appear. Active and inactive are the calls of the source. Unless noted, no rule for the calls is given here.

As for `CCn1c(-c2nonc2N)nc2cnc(Oc3cccc(NC(=O)c4ccc(OCCN5CCOCC5)cc4)c3)cc21`, the max response in assay [1] was 33.1% (inactive). The remaining parasite growth % (stronger effect = lower value) in assay [2] was 15.3%. The activity, percent of control in assay [3] was 20.7%. For the same molecule, in assay [4], the remaining proliferation (% of control), lower = more inhibition was determined as 14.7%. In assay [5], the parasite growth, % of DMSO control was 13.1%. This molecule returned a parasite growth remaining, % of DMSO control (lower = more inhibition) in assay [6] of 57.9%. This molecule also registered a parasite growth, % of control (lower = inhibition) in assay [7] of 22.1%. This molecule also had a growth, % of control in assay [8] of 3.64%.

Turning to `CCc1cncnc1N1CCN(Cc2nc3ccc(C(F)(F)F)cc3[nH]2)CC1`, the max response in assay [1] is 8.68% (inactive). Moreover, the remaining parasite growth % (stronger effect = lower value) in assay [2] amounted to 24.3%. Besides, in assay [3], the activity, percent of control is 20.3%. Also, the remaining proliferation (% of control), lower = more inhibition in assay [4] was 14%. Further, the parasite growth, % of DMSO control in assay [5] stood at 19.6%. The molecule also yielded a parasite growth remaining, % of DMSO control (lower = more inhibition) in assay [6] of 33%. Besides, the parasite growth, % of control (lower = inhibition) in assay [7] was 27.9%. For the same molecule, the growth, % of control in assay [8] was found to be 15.6%.

On to `COc1ccc(COc2cc3oc(=O)c4cc(C(C)O)ccc4c3cc2OC)cc1` (centres undefined), for which the max response in assay [1] is 29.9% (inactive). Also, in assay [2], the remaining parasite growth % (stronger effect = lower value) came out at 75.7%. Further, the activity, percent of control in assay [3] stood at 22%. Also, in assay [4], the remaining proliferation (% of control), lower = more inhibition was found to be 74.7%. In assay [5], this molecule gave a parasite growth, % of DMSO control of 39.5%. In assay [6], this molecule displayed a parasite growth remaining, % of DMSO control (lower = more inhibition) of 77.1%. In assay [7], the parasite growth, % of control (lower = inhibition) amounted to 27.3%. Further, in assay [8], the growth, % of control worked out at 46.1%.

`COc1ccc(C2=N[C@H](c3ccc(Cl)cc3)[C@H](c3ccc(Cl)cc3)N2C(=O)N2CCNC(=O)C2)c(OC(C)C)c1`: the max response in assay [1] was 18.2% (inactive). Also, in assay [2], the remaining parasite growth % (stronger effect = lower value) is 52.3%. In addition, the activity, percent of control in assay [3] came to 50.5%. For the same molecule, in assay [4], the remaining proliferation (% of control), lower = more inhibition amounted to 23.2%. Further, in assay [5], the parasite growth, % of DMSO control is 17.5%. In addition, the parasite growth remaining, % of DMSO control (lower = more inhibition) in assay [6] came to 54.6%. The parasite growth, % of control (lower = inhibition) in assay [7] amounted to 11.8%.

On to `CCOc1cc(C(=O)Nc2ccc(Cl)c(-c3nc4ccccc4[nH]3)c2)cc(OCC)c1OCC`, for which the max response in assay [1] is -21.5% (inactive). Besides, the remaining parasite growth % (stronger effect = lower value) in assay [2] worked out at 1.56%. The activity, percent of control in assay [3] was determined as 15.9%. For the same molecule, in assay [4], the remaining proliferation (% of control), lower = more inhibition worked out at 0.587%. The parasite growth, % of DMSO control in assay [5] was found to be 5.5%. The parasite growth remaining, % of DMSO control (lower = more inhibition) in assay [6] stood at 58.5%. In assay [7], this molecule registered a parasite growth, % of control (lower = inhibition) of 17%. The same molecule showed a growth, % of control in assay [8] of 7.25%.

Take `Cn1cc(-c2ccc3nnc(C(F)(F)c4ccc5ncccc5c4)n3n2)cn1`: the max response in assay [1] is -4.32% (inactive). Also, the remaining parasite growth % (stronger effect = lower value) in assay [2] came out at 40.4%. The activity, percent of control in assay [3] was 62.2%. Further, the remaining proliferation (% of control), lower = more inhibition in assay [4] came to 17.3%. This molecule registered a parasite growth, % of DMSO control in assay [5] of 24.5%. The same molecule displayed a parasite growth remaining, % of DMSO control (lower = more inhibition) in assay [6] of 70.3%. Also, the parasite growth, % of control (lower = inhibition) in assay [7] came out at 41.1%. In assay [8], this molecule displayed a growth, % of control of 35.2%.

With `COc1c(Cl)cc2c([nH]c3cnccc32)c1NC(=O)c1cccnc1C`, in assay [1], the max response is 20.9% (inactive). Besides, in assay [2], the remaining parasite growth % (stronger effect = lower value) was 107%. In assay [3], the activity, percent of control worked out at 108%. In addition, the remaining proliferation (% of control), lower = more inhibition in assay [4] came to 86.1%. Further, the parasite growth, % of DMSO control in assay [5] was determined as 19.9%. This molecule registered a parasite growth remaining, % of DMSO control (lower = more inhibition) in assay [6] of 72.7%. The parasite growth, % of control (lower = inhibition) in assay [7] stood at 25.5%.

On to `C[C@]1(c2nc3c(C(N)=O)cccc3[nH]2)CCCN1`, for which the max response in assay [1] is 20.1% (inactive). Moreover, in assay [2], the remaining parasite growth % (stronger effect = lower value) is 93.1%. Moreover, the activity, percent of control in assay [3] is 87.4%. Further, the remaining proliferation (% of control), lower = more inhibition in assay [4] worked out at 94%. The parasite growth, % of DMSO control in assay [5] amounted to 88.7%. The parasite growth remaining, % of DMSO control (lower = more inhibition) in assay [6] was determined as 94.9%. This molecule registered a parasite growth, % of control (lower = inhibition) in assay [7] of 85.5%. In assay [8], this molecule showed a growth, % of control of 88.5%.

For `CC(C)OC(=O)C1=CN(C(=O)c2ccc(F)c(F)c2)CC(C)(C)c2c1[nH]c1ccccc21`, the max response in assay [1] is 18.7% (inactive). Moreover, in assay [2], the remaining parasite growth % (stronger effect = lower value) is 15.1%. For the same molecule, in assay [3], the activity, percent of control stood at 36.4%. For the same molecule, in assay [4], the remaining proliferation (% of control), lower = more inhibition stood at 29.3%. Further, the parasite growth, % of DMSO control in assay [5] was determined as 51.5%. The molecule also gave a parasite growth remaining, % of DMSO control (lower = more inhibition) in assay [6] of 44.6%. Also, in assay [7], the parasite growth, % of control (lower = inhibition) amounted to 66.4%.

Regarding `COc1cc(Oc2ccnc3cc(OC)c(OC)cc23)ccc1NC(=O)NC(C)c1nccs1` (centres undefined), the max response in assay [1] was 6.55% (inactive). In addition, the remaining parasite growth % (stronger effect = lower value) in assay [2] is 69.7%. In assay [3], the activity, percent of control is 56.8%. Also, the remaining proliferation (% of control), lower = more inhibition in assay [4] is 16.5%. Moreover, the parasite growth, % of DMSO control in assay [5] amounted to 22.7%. Moreover, in assay [6], the parasite growth remaining, % of DMSO control (lower = more inhibition) turned out to be 85.4%. In assay [7], this molecule displayed a parasite growth, % of control (lower = inhibition) of 40.3%.

As to `OC[C@H](Cc1ccccc1)Nc1nc(Oc2ccc3c(c2)CCC3)nc2c1ncn2Cc1ccc(-c2ccccc2)cc1`, the max response in assay [1] was -2.93% (inactive). For the same molecule, the remaining parasite growth % (stronger effect = lower value) in assay [2] was 6.42%. Also, in assay [3], the activity, percent of control amounted to 5.17%. The remaining proliferation (% of control), lower = more inhibition in assay [4] is -0.578%. Also, the parasite growth, % of DMSO control in assay [5] is 33.7%. The parasite growth remaining, % of DMSO control (lower = more inhibition) in assay [6] amounted to 44.8%. Moreover, in assay [7], the parasite growth, % of control (lower = inhibition) is 27%. This molecule also showed a growth, % of control in assay [8] of 68.3%.
